The text below walks through data of PubChem BioAssay (EPA / NIEHS).

Inconclusive results are not listed. Where a structure was tested more than once in an assay, its records may differ in their call. Active and inactive are the calls of the source. Rule for the calls, unless noted: active = hit-call score of the fitted dose curve at least 0.9, where 1 is the maximum; inactive = score below 0.9.

A short description of test [1]: CCTE_Deisenroth_AIME_384WELL_CTox_Active: Cytotoxicity Assessment (CTOX) in CCTE's 384-well Estrogen Receptor Transactivation Assay with AIME metabolic competence (metabolism positive), Deisenroth Lab (AID 2284037; active = hit-call score of the fitted dose curve at least 0.9, where 1 is the maximum;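 note: chemicals first conditioned 2 h by alginate-bound induced rat liver S9 before cells; activity means signal loss indicating cell death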). The method, boiled down: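 Chemicals pre-incubated 2 hours with alginate-immobilised phenobarbital/beta-naphthoflavone-induced male Sprague Dawley rat liver S9, then conditioned medium applied 24 hour to VM7Luc4E2 cells. Viability by fluorogenic protease substrate; 10-point series 0.002 - 200 uM.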

A short description of test [2]: CCTE_Deisenroth_AIME_384WELL_CTox_Inactive: Cytotoxicity Assessment (CTOX) in CCTE's 384-well Estrogen Receptor Transactivation Assay without AIME metabolic competence (metabolism negative), Deisenroth Lab (AID 2284039; active = hit-call score of the fitted dose curve at least 0.9, where 1 is the maximum;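 note: cell viability via live-cell protease substrate cleaved to fluorescent probe; cells exposed 24 h to medium preincubated 2 h with alginate-water beads without S9; loss of fluorescence signal means loss of viability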). The method, boiled down:
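VM7Luc4E2 human breast cells received conditioned medium from a 2 h incubation of chemical with alginate-water microspheres (no S9), then were exposed 24 h. Viability was read as protease-substrate cleavage to a fluorescent probe; loss of signal was fitted bidirectionally over 0.002–200 uM.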

Test [3] deals with Estrogen receptor (Homo sapiens) (UniProt P03372). Kind of test: CCTE_Deisenroth_AIME_384WELL_LUC_Inactive: CCTE's 384-well Estrogen Receptor Transactivation Assay without AIME metabolic competence (ERTA luciferase; metabolism negative), Deisenroth Lab (AID 2284038; active = hit-call score of the fitted dose curve at least 0.9, where 1 is the maximum;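 note: hits raise estrogen receptor luciferase signal so potencies reflect agonists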). The method, boiled down: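 VM7Luc4E2 ER transactivation, luciferase bioluminescence after 24 h, using medium pre-incubated 2 h with S9-free alginate microspheres. Concentrations 0.002–200 uM; gain of signal fitted relative to 17beta-estradiol.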
Sequence of Estrogen receptor (Homo sapiens) (P03372 whole entry, looked up): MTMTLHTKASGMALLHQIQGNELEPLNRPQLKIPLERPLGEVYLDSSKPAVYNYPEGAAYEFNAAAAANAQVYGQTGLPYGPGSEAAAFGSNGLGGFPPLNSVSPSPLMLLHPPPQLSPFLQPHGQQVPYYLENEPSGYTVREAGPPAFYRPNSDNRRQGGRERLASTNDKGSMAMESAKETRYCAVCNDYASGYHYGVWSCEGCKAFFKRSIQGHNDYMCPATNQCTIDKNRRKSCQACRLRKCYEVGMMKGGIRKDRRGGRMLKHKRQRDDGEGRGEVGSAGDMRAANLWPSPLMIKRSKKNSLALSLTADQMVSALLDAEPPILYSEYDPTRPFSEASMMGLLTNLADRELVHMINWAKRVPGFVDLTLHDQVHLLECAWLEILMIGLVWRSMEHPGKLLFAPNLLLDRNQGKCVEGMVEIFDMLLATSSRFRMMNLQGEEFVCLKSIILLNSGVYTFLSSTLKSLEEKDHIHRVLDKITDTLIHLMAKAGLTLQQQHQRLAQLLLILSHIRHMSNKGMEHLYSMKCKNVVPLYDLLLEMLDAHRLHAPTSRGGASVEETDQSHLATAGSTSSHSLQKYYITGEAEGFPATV

The target is the same in test [4]. As to the kind of experiment: CCTE_Deisenroth_AIME_384WELL_LUC_Shift: CCTE's 384-well Estrogen Receptor Transactivation Assay with AIME metabolic competence data shift (ERTA luciferase; difference in metabolism positive and negative), Deisenroth Lab (AID 2284041).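 Note: shift is response with S9 minus without S9 so positive means metabolism raised ER signal.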 The method, boiled down: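 Chemicals (0.002–200 uM, 10 points) pre-incubated 2 h with alginate-encapsulated induced male Sprague Dawley rat liver S9 or S9-free, then medium applied 24 h to VM7Luc4E2 cells; luciferase. Endpoint is per-concentration difference, S9-positive minus negative.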

A short description of test [5]: CCTE_Shafer_MEA_dev_active_electrodes_number: CCTE's Neural Network Formation Assay for Number of Active Electrodes, Shafer Lab (AID 2284040; active = hit-call score of the fitted dose curve at least 0.9, where 1 is the maximum;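 for AC50: potency for loss of active electrodes versus DMSO so lower counts are hits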). The method, boiled down:
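Counts electrodes per well firing at least 5 spikes/min, recorded on days 5, 7, 9 and 12 in rat cortical cultures dosed continuously from plating (treatment refreshed DIV 5, 9). Value is the area under the curve over recordings, fitted downward relative to DMSO.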

Test [6] is described as follows: CCTE_Shafer_MEA_dev_burst_rate: CCTE's Neural Network Formation Assay for Burst Rate, Shafer Lab (AID 2284042).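 For AC50: potency for loss of burst rate below DMSO control.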 The method, boiled down:
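Rat primary cortical cultures on PEI/laminin MEA; compound from plating, re-dosed at DIV 5, 9 media change. Single-electrode bursts/recording length, well mean of active electrodes; AUC over DIV 5–12 recordings; loss-of-signal vs DMSO.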

Test [7] can be described thus: CCTE_Shafer_MEA_dev_per_burst_interspike_interval: CCTE's Neural Network Formation Assay for Burst Interspike Interval, Shafer Lab (AID 2284044).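 For AC50: potency for a decrease of within-burst interspike interval below DMSO level.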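 Note: mean spike spacing inside bursts as AUC over recordings on days 5 7 9 12.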 The method, boiled down: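 Primary rat cortical neurons on 48-well MEA plates, exposed from day 0 through day 12, treatment renewed at DIV 5 and 9. Within-burst interspike interval recorded days 5, 7, 9, 12, well-averaged, summarised as AUC; negative fit versus DMSO.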

The nature of test [8]: CCTE_Shafer_MEA_dev_burst_duration_mean: CCTE's Neural Network Formation Assay for Mean Burst Duration, Shafer Lab (AID 2284045).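 For AC50: curve fitted for loss meaning shorter burst duration than DMSO.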 In short, it runs like this: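 Rat cortical cultures, 1.5 x 10^5 cells/well with laminin drop; continuous dosing days 0–12, media plus treatment refreshed DIV 5, 9. AxIS adaptive spike detection; mean single-electrode burst duration, AUC over four recordings, negative direction vs DMSO.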

A short description of test [9]: CCTE_Shafer_MEA_dev_interburst_interval_mean: CCTE's Neural Network Formation Assay for Mean Interburst Interval, Shafer Lab (AID 2284046).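 Note: well-mean interburst interval of bursting electrodes as AUC over four recording days; curve fitted for decrease in interburst interval relative to DMSO.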 In short, it runs like this:
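Rat cortical neurons, 1.5 x 10^5 cells/well, 48-well MEA; compound from day 0 through DIV 12, media and treatment renewed DIV 5/9. Recordings DIV 5, 7, 9, 12; well-mean interburst interval → trapezoidal AUC, loss direction vs DMSO.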

Test [10] is described as follows: CCTE_Shafer_MEA_dev_inter_network_spike_interval_mean: CCTE's Neural Network Formation Assay for Mean Inter-network Spike Interval, Shafer Lab (AID 2284047). The method, boiled down:
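Primary rat cortical neurons on PEI-coated 48-well MEAs (16 electrodes/well) were exposed from plating day 0 to DIV 12, with dosing renewed at DIV 5 and 9. Recordings at DIV 5, 7, 9, 12 were collapsed by trapezoidal AUC, loss-of-signal fit vs DMSO.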

Test [11] can be described thus: CCTE_Shafer_MEA_dev_network_spike_number: CCTE's Neural Network Formation Assay for Number of Network Spikes, Shafer Lab (AID 2284048).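 For AC50: fit as a loss of signal meaning fewer network spikes than DMSO.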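 Note: synchronized bursts across electrodes counted on days 5 7 9 12 and integrated as AUC.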 The method, boiled down:
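Rat cortical primary cultures on 48-well MEA (16 electrodes/well); continuous exposure DIV 0–12, full medium and treatment exchange DIV 5, 9. Readout: network spike count, AxIS adaptive detection, recordings DIV 5/7/9/12 collapsed to AUC; loss-of-signal fit, DMSO baseline.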

Test [12] is described as follows: CCTE_Shafer_MEA_dev_network_spike_peak: CCTE's Neural Network Formation Assay for Mean Number of Electrodes in Network Spike, Shafer Lab (AID 2284049).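 For AC50: fitted for loss of signal meaning fewer electrodes in network spikes than DMSO.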 In short, it runs like this:
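Network-spike peak electrode count from recordings on days 5, 7, 9 and 12 was combined as trapezoidal area under the curve. Rat cortical cultures were treated continuously from plating, with compound renewed at each feed (DIV 5, 9); fits versus DMSO.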

Test [13] can be described thus: CCTE_Shafer_MEA_dev_spike_duration_mean: CCTE's Neural Network Formation Assay for Mean Spike Duration, Shafer Lab (AID 2284051).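 For AC50: potency for a decrease in mean network spike duration versus DMSO.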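 Note: mean network spike duration pooled as area under curve over DIV 5 to 12 recordings.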 The method, boiled down: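 Rat cortical primary cultures, 48-well MEA (16 electrodes/well); compound from plating, renewed DIV 5, 9. Network spike duration (AxIS adaptive detector) recorded DIV 5/7/9/12, combined as trapezoidal AUC; loss direction vs DMSO.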

The nature of test [14]: CCTE_Shafer_MEA_dev_network_spike_duration_std: CCTE's Neural Network Formation Assay for Standard Deviation of Network Spike Duration, Shafer Lab (AID 2284052).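 Note: area under curve of spike duration SD across recording days 5 to 12; hits are decreases in network spike duration SD versus DMSO vehicle.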 In short, it runs like this:
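Rat cortical cultures, 1.5 x 10^5 cells/well, exposed continuously from plating to DIV 12 with media/compound renewal at DIV 5, 9. Spontaneous activity recorded DIV 5/7/9/12, AxIS adaptive spike detector; AUC across days; negative direction vs DMSO.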

Test [15] can be described thus: CCTE_Shafer_MEA_dev_per_network_spike_spike_percent: CCTE's Neural Network Formation Assay for Percent of Spikes in a Network Spike, Shafer Lab (AID 2284054). In short, it runs like this: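 Read-out: percent of spikes falling in a 0.05 s window at network-spike peak, from spontaneous MEA recordings on days 5, 7, 9 and 12; trapezoidal AUC; loss of signal versus DMSO. Rat cortical cultures, compound present throughout.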

Another test relates to DIO2 (gene 1734). As to the kind of experiment: CCTE_GLTED_hDIO2: CCTE's human Deiodinase 2 (DIO2) Inhibition Assay, Great Lakes Toxicology and Ecology Division (GLTED) Lab (AID 2284050; active = hit-call score of the fitted dose curve at least 0.9, where 1 is the maximum). In short, it runs like this:
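Iodide released by human deiodinase 2 over 3 h with test chemical, measured spectrophotometrically via Sandell-Kolthoff cerium/arsenic reaction. Run n=3; inhibition referenced to DMSO.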

The test system of the next test is DIO3 (gene 1735). Kind of test: CCTE_GLTED_hDIO3: CCTE's human Deiodinase 3 (DIO3) Inhibition Assay, Great Lakes Toxicology and Ecology Division (GLTED) Lab (AID 2284055; active = hit-call score of the fitted dose curve at least 0.9, where 1 is the maximum;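 note: potency is for inhibition seen as loss of released iodide signal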). In short, it runs like this:
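Inhibition is read as reduced iodide release, measured spectrophotometrically by the Sandell-Kolthoff cerium/arsenic reaction. Adenovirus-expressed human DIO3 enzyme is exposed to chemical for 3 h, n=3 plates. Iodinated chemicals, nitrite, iron or thiocyanate may interfere.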

A short description of test [16]: CCTE_Shafer_MEA_dev_LDH: CCTE's Lactate Dehydrogenase Assay for Cytotoxicity in the Neural Network Formation Assay, Shafer Lab (AID 2284068; active = hit-call score of the fitted dose curve at least 0.9, where 1 is the maximum;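 note: exposure for twelve days from plating with re-dosing on DIV 5 and 9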). The method, boiled down: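 Rat cortical primary neurons, MEA culture; dosing day 0–12, full medium plus compound exchange DIV 5, 9. Read-out: LDH enzyme activity, spectrophotometric. DMSO = negative control/baseline; signal loss → cytotoxicity.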

The nature of test [17]: CCTE_Shafer_MEA_acute_AB: CCTE's Alamar Blue Assay for Cytotoxicity in the Neural Acute Assay, Shafer Lab (AID 2284069; active = hit-call score of the fitted dose curve at least 0.9, where 1 is the maximum;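 note: active compounds lower the viability signal compared with DMSO wells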). In short, it runs like this: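 Read-out: resazurin fluorescence (ex 544, em 590 nm) after CTB reagent at 1:6 dilution in fresh media. Cells: primary rat cortical neuron networks, DIV 13 or 15, chemically exposed on MEA plates; DMSO as negative control/baseline.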
Background: Alamar Blue is a resazurin reagent that responds to reducing activity.

Test [18] can be described thus: UKN5_HCS_SBAD2_cell_viability: Viability Assessment in the University of Konstanz (UKN) Leist Lab Neurite Outgrowth Assay in human iPSC-derived immature Dorsal Root Ganglia Neurons (UKN5) (AID 2284056). In short, it runs like this:
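iPSC-derived immature peripheral neurons (SBAD2) seeded on Matrigel with CHIR99021, SU5402 and DAPT, dosed 1 h later for 24 h. Viability from Hoechst H-33342 and calcein-AM live staining, high-content imaging; bidirectional fit versus DMSO.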

Regarding `CCCCC(CC)C(=O)O` (centres undefined), the call in [1] and in test [2] was inactive.

Regarding `COc1cc([N+](=O)[O-])ccc1N`, the concentration at half-maximal activity (AC50) in test [1] was 118 µM (active); in test [2] it was 100 µM (active). The compound was classed as inactive in test [3] and in test [4].

With `NC(C(F)(F)F)C(F)(F)F`, the compound was classed as inactive in [5], in test [6], in test [7], in test [8], in [9] and in [10]. Besides, the call in [11], in test [12], in [13], in test [14] and in test [15] was inactive.

`CC(C)[C@@H]1CC[C@@H](C)C[C@H]1O`: the outcome in test [2] was inactive.

Regarding `O=S(=O)(O)c1ccccc1`, the compound was called inactive in test [1].

Take `Cc1cc(Cc2cc(C)cc(C(C)(C)C)c2O)c(O)c(C(C)(C)C)c1`: the AC50 is 43.1 µM (active) in test [1], 41.8 µM (active) in test [2], 97.6 µM (active) with DIO2 (gene 1734) and 14.2 µM (active) in the test with DIO3 (gene 1735). In [4], the result was inactive.

For the compound `CCCCCCCCCCCCOC(=O)c1cc(O)c(O)c(O)c1`, the result in test [1], in [3] and in test [4] was inactive. Also, the AC50 in [2] is 128 µM (active); in the test with DIO2 (gene 1734) it was 82 µM (active); with DIO3 (gene 1735), 6.66 µM (active).

As for `CC(=O)Nc1ccc(O)cc1`, the compound was called inactive in [1], in [5], in test [6], in test [7], in [8] and in test [9]. Also, the outcome in [10], in test [11], in test [12], in test [13], in test [14] and in test [15] was inactive. The result in test [16] and in test [17] was inactive. Also, the AC50 in test [8] is 22.5 µM (active).

Take `CCCCCCCCCC=CCC1CC(=O)OC1=O` (centres undefined): the compound was called inactive in [3], in test [2] and in test [4]. Moreover, the half-maximal activity concentration (AC50) is 64.3 µM (active) in the test with DIO2 (gene 1734) and 27.2 µM (active) in the test on DIO3 (gene 1735).

`Nc1ccn([C@@H]2O[C@H](CO)[C@@H](O)C2O)c(=O)n1` (some centres undefined): the AC50 is 0.472 µM (active) in test [5]; 0.314 µM (active) in [6]; 0.85 µM (active) in test [7]; 0.856 µM (active) in test [8]; 0.695 µM (active) in test [9]; 0.125 µM (active) in test [11]. Also, the AC50 in test [12] was 0.329 µM (active); in test [13] it was 0.358 µM (active); in test [14] it was 0.239 µM (active); in test [15], 0.119 µM (active); in test [16], 1 µM (active). Also, the compound was called inactive in test [10] and in test [18].

Turning to `C=CC(F)(F)C(F)(F)C(F)(F)C(F)(F)F`, the call in [5], in test [6], in test [7], in [8], in test [9] and in [10] was inactive. In addition, the compound was called inactive in [11], in [12], in [13], in [14] and in [15].

On to `CN(CCO)S(=O)(=O)C(F)(F)C(F)(F)C(F)(F)C(F)(F)C(F)(F)C(F)(F)C(F)(F)C(F)(F)F`, for which the call in [6], in [7], in test [8], in [9], in test [10] and in test [11] was inactive. In addition, the call in test [12], in test [13], in [14] and in test [15] was inactive.

As a reminder, the AC50 is the concentration at which the activity in the assay is half-maximal.
